Measurements from PubChem BioAssay.
Active and inactive are the calls of the source.

What was measured:
[1] = tested on: PRMT1 (protein arginine N-methyltransferase 1); assay: small molecules binding arginine methyltransferase PRMT1 – biochemical, small-molecule microarray, 635 nm fluorescence, primary screen (AID 1088); conditions: higher = more signal;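 also: binding of Prmt1 protein to compounds spotted on small-molecule microarray slides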
[2] = growth effects on S. cerevisiae YJM789 – YJM789 clinical isolate, OD600, 24 h, basal, primary screen (AID 1089); conditions: higher = more signal, called active from +8 up or from −8 down;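 also: growth of clinical yeast isolate S. cerevisiae YJM 789 seeded 1000 cells per well; test concentration not given here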
[3] = S. pombe growth modifiers, basal conditions – strain 972, OD600, 24 h, no modulator, primary screen (AID 1090);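 also: basal condition with compound alone and no growth modifier present; test concentration not given here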; conditions: S. pombe 972 growth, higher = more signal, called active from +8 up or from −8 down
[4] = budding yeast growth modifiers under rapamycin – strain BY4716, OD600, 96 h, primary screen (AID 1091); also: test concentration not given here; conditions: S. cerevisiae BY4716 + rapamycin, higher = more signal, called active from +8 up or from −8 down
[5] = target: Torsin-1A-interacting protein 2 (Homo sapiens) (UniProt Q8NFQ8); assay: small molecules binding lysate-expressed LULL1 – cell lysate, human LULL1 lysate, 635/667 nm fluorescence, primary screen (AID 1092); conditions: small-molecule microarray, hLULL1 lysate binding, 635 nm fluorescence; higher = more signal;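 also: probe is lysate of COS7 cells overexpressing human LULL1; score merges per-feature 667 nm fluorescence with signal-to-noise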
[6] = optical density change of DRC41 E. coli – strain DRC41, OD650, 24 h, E. coli filamentation project, primary screen (AID 1093);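 also: MC1000 strain lacking acrAB efflux and sulA so SOS filamentation is blocked; test concentration not given here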; conditions: E. coli DRC41 growth, higher = more signal, called active from +8 up or from −8 down
[7] = probe aLefty2 binding to arrayed compounds – biochemical, biotinylated probe, 635/667 nm fluorescence, primary screen (AID 1094); conditions: small-molecule microarray, higher = more signal;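 also: score merges spot fluorescence near 667 nm with spot signal-to-noise ratio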
[8] = tested on: Noggin (protein binding on small-molecule microarray); assay: small molecules binding Noggin protein – biochemical, 635/667 nm fluorescence, primary screen (AID 1095); conditions: 635 nm fluorescence, higher = more signal;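 also: score merges 667 nm feature fluorescence with signal to noise over triplicate slides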
[9] = target: Neurogenic locus notch homolog protein 3 (Homo sapiens) (UniProt Q9UM47); assay: small molecules binding NOTCH3 protein – biochemical, 635/667 nm fluorescence, primary screen (AID 1096); conditions: small-molecule microarray, 635 nm fluorescence, higher = more signal
[10] = probe aEGFR binding to arrayed compounds – biochemical, biotinylated probe, 635/667 nm fluorescence, primary screen (AID 1097); conditions: small-molecule microarray, higher = more signal;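 also: probe is a biotinylated anti-EGFR antibody binding compounds printed on slides; score combines fluorescence near 667 nm and signal to noise of each spot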
[11] = tested on: Plasmodium falciparum Sir2 (PF13_0152, Sir2A); assay: Plasmodium falciparum Sir2A binding compounds – biochemical, small-molecule microarray, 635 nm fluorescence, primary screen (AID 1098); conditions: fluorescence 635 nm, higher = more signal;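 also: score merges spot fluorescence intensity with its signal-to-noise ratio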
[12] = probe aDKK1 binding to arrayed compounds – biochemical, biotinylated probe, 635/667 nm fluorescence, primary screen (AID 1099); conditions: small-molecule microarray, higher = more signal;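 also: score merges 667nm spot fluorescence with signal to noise across triplicate slides; reference of the scale not given here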
[13] = probe aCHRDL2 binding to arrayed compounds – biochemical, biotinylated probe, 635/667 nm fluorescence, primary screen (AID 1100); conditions: small-molecule microarray, higher = more signal
[14] = change in splice reporter luminescence, either direction, cell-based, HEK293, spliceosome inhibition project, primary screen (AID 1101); conditions: HEK293 splicing luciferase reporter, 24 h, higher = more signal, called active from +8 up or from −8 down;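 also: HEK293 cells carrying a splicing-competent luciferase reporter gene; test concentration not given here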
[15] = target: Fibroblast growth factor 10 (Homo sapiens) (UniProt O15520); assay: compounds binding fibroblast growth factor 10 – biochemical, small-molecule microarray, 635 nm fluorescence, primary screen (AID 1102); conditions: FGF10 binding, fluorescence 635 nm, higher = more signal
[16] = tested on: glycogen synthase kinase-3 (GSK3A per assay name; protocol says GSK3B); assay: compounds binding glycogen synthase kinase-3 – biochemical, small-molecule microarray, 635 nm fluorescence, GSK3A, primary screen (AID 1103); conditions: fluorescence 635 nm, higher = more signal; also: the record names both GSK3A and GSK3B
[17] = target: Epidermal growth factor receptor (Homo sapiens) (UniProt P00533); assay: compounds binding epidermal growth factor receptor – biochemical, small-molecule microarray, 635 nm fluorescence, primary screen (AID 1104); conditions: EGFR binding, higher = more signal;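 also: score merges 667 nm emission intensity with spot signal to noise over triplicate slides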
[18] = target: Follistatin-related protein 3 (Homo sapiens) (UniProt O95633); assay: compounds binding follistatin-related protein 3 – biochemical, small-molecule microarray, 635 nm fluorescence, primary screen (AID 1105); conditions: FSTL3 binding, higher = more signal;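 also: score merges emission near 667 nm and signal to noise per printed spot across three slides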
[19] = target: Dickkopf-related protein 1 (Homo sapiens) (UniProt O94907); assay: small molecules binding DKK1 protein – biochemical, small-molecule microarray, 635 nm fluorescence scan, primary screen (AID 1106); conditions: higher = more signal;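 also: score merges emission near 667 nm with signal to noise over three replicate slides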
[20] = tested on: Inhibin beta A chain (activin A); assay: small molecules binding activin A – biochemical, small-molecule microarray, 635 nm fluorescence scan, primary screen (AID 1107); conditions: INHBA, higher = more signal;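 also: mouse activin A protein probed at 4.33 µg/mL on printed slides; score merges bound-protein fluorescence near 667 nm with spot signal-to-noise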

Sequence of Dickkopf-related protein 1 (Homo sapiens) (O94907 whole entry, looked up): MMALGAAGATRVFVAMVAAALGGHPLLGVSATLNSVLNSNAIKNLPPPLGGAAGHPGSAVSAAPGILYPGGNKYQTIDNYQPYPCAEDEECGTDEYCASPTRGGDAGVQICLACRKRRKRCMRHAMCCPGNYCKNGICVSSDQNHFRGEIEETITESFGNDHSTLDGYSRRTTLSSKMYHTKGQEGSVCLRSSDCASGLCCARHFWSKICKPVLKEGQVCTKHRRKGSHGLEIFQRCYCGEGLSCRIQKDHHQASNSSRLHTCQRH
Sequence of Fibroblast growth factor 10 (Homo sapiens) (O15520 whole entry, looked up): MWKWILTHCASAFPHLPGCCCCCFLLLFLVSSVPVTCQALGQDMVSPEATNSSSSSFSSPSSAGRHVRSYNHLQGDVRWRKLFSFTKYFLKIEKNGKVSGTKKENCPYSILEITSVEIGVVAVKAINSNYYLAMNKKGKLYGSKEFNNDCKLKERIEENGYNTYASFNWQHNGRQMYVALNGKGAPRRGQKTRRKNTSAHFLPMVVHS
Sequence of Torsin-1A-interacting protein 2 (Homo sapiens) (Q8NFQ8 whole entry, looked up): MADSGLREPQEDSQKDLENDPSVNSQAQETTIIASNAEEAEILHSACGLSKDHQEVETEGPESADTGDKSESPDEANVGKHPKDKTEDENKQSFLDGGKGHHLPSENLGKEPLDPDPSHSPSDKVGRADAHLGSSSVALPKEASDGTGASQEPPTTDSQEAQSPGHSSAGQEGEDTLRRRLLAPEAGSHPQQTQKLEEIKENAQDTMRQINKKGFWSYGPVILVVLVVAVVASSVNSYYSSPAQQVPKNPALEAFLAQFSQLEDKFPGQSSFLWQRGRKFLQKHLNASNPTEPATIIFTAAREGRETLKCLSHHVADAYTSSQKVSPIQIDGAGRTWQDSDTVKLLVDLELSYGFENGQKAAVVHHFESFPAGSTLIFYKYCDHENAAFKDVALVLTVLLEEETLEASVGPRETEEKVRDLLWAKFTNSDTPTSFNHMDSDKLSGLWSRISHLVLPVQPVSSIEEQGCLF
Sequence of Epidermal growth factor receptor (Homo sapiens) (P00533 whole entry, looked up): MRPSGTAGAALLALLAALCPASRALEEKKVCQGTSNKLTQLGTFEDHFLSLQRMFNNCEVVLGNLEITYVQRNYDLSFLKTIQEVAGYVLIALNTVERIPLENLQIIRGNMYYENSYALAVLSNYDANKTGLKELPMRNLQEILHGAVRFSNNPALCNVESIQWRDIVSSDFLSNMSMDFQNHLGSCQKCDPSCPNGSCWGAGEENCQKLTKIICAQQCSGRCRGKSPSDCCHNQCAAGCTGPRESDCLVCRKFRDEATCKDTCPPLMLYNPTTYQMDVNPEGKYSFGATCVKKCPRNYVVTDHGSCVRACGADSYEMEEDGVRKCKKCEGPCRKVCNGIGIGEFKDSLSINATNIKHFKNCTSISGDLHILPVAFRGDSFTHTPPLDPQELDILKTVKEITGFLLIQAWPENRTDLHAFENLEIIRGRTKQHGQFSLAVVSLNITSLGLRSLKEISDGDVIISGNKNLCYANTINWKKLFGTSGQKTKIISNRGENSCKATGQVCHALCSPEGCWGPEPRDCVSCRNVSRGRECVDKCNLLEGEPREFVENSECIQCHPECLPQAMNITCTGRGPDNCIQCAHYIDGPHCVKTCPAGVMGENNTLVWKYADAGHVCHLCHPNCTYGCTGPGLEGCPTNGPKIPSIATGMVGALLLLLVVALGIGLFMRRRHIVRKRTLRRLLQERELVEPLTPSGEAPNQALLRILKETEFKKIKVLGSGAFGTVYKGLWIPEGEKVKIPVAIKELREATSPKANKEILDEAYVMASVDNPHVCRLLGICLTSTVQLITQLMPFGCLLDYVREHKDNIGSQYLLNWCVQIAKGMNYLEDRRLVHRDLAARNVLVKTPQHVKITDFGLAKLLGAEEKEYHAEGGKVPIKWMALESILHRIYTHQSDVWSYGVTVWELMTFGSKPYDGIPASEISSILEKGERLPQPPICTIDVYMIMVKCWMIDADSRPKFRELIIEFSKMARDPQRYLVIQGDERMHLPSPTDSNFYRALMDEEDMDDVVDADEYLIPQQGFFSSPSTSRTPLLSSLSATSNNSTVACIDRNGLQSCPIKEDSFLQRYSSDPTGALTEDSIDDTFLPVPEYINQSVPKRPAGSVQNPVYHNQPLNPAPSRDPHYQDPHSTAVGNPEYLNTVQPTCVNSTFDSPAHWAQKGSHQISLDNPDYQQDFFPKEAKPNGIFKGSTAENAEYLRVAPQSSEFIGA
Sequence of Follistatin-related protein 3 (Homo sapiens) (O95633 whole entry, looked up): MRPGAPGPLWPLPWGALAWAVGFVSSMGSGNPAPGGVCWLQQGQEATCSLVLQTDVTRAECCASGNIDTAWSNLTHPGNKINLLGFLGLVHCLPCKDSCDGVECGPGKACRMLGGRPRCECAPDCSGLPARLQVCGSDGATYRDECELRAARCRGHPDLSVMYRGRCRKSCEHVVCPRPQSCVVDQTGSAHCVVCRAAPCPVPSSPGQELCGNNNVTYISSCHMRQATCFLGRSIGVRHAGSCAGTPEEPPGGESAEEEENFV
Sequence of Neurogenic locus notch homolog protein 3 (Homo sapiens) (Q9UM47 whole entry, looked up): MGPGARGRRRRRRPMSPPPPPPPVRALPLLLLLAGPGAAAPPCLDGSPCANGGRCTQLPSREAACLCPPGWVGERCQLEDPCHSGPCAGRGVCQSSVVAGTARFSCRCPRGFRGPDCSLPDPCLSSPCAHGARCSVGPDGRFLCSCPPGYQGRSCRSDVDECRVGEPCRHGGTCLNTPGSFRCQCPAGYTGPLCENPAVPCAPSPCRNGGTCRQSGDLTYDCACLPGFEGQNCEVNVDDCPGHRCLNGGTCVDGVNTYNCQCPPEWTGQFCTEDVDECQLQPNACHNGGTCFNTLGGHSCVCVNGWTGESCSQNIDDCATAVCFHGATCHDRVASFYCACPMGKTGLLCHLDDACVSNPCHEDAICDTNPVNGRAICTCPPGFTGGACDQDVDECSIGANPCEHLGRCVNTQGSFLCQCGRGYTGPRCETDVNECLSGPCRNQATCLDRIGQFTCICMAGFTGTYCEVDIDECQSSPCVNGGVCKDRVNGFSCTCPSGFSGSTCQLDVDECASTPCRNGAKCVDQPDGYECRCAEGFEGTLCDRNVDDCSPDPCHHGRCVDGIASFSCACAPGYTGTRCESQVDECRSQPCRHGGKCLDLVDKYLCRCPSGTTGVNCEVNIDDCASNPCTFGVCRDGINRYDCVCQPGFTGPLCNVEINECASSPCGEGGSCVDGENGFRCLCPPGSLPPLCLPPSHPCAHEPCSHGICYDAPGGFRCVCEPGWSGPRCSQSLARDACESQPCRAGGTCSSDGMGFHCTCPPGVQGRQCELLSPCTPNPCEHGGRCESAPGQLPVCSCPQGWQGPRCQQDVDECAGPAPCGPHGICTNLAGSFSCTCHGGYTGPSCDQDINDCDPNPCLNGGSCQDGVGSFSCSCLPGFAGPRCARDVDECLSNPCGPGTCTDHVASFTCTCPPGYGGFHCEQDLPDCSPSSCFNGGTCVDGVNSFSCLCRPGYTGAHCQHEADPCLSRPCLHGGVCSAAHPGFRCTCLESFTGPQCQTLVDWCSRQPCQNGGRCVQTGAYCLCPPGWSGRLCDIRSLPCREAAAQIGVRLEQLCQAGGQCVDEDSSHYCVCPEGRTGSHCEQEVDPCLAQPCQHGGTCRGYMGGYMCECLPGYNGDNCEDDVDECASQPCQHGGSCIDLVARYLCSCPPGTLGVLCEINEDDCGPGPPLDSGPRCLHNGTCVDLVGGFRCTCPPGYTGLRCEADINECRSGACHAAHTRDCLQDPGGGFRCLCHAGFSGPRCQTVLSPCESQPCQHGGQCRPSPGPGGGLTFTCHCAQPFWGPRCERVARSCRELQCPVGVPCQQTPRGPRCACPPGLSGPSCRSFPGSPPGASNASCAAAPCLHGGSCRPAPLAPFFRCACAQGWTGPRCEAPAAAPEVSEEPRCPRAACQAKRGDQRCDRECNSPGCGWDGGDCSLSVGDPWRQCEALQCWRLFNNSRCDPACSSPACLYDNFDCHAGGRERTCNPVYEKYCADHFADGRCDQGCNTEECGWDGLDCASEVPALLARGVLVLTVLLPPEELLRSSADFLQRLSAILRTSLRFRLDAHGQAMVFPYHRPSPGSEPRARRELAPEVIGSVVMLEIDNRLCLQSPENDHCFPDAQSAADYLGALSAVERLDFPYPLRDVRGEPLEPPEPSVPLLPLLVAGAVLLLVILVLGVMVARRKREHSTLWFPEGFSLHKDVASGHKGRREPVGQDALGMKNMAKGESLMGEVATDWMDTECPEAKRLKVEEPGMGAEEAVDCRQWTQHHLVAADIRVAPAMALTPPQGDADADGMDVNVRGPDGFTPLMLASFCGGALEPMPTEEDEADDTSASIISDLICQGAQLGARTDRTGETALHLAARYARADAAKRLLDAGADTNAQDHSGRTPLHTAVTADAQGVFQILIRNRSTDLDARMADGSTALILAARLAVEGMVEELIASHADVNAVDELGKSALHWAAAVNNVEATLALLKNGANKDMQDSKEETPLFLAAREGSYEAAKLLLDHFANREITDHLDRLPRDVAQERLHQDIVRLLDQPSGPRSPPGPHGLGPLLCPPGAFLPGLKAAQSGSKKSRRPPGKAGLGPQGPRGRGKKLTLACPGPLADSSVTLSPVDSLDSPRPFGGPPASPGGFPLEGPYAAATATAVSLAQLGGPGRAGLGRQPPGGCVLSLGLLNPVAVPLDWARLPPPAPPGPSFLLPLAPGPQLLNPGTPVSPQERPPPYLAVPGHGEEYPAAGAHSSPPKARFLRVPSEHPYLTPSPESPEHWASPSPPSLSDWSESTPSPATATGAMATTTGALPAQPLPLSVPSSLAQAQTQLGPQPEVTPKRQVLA

SMILES | composite z-score [1] | z-score [2] | z-score [3] | z-score [4] | composite z-score [5] | z-score [6] | composite z-score [7] | composite z-score [8] | composite z-score [9] | composite z-score [10] | composite z-score [11] | composite z-score [12] | composite z-score [13] | z-score [14] | composite z-score [15] | composite z-score [16] | composite z-score [17] | composite z-score [18] | composite z-score [19] | composite z-score [20]
CC(C)[C@@H](C(=O)O)n1cc(-c2ccccc2)nn1 | 0.0283 | -0.0149 (inactive) | -0.0883 (inactive) | -0.244 (inactive) | 1.19 | -1.44 (inactive) | -0.0623 | 0.192 | 0.938 | 0.125 | 0.377 | 0.824 | 0.69 | 0.317 (inactive) | 0.737 | 1.27 | 0.262 | 0.256 | 0.0435 | 0.48
COCCOC(=O)N1C(=O)[C@@]2(c3cc(C#CC4=CCCCC4)ccc31)[C@H](C(=O)N1CCc3cc(OC)c(OC)cc3C1)[C@H]1C(=O)O[C@H](c3ccccc3)[C@H](c3ccccc3)N1[C@@H]2c1ccc(O)cc1 | 1.5 | 1.68 (inactive) | 0.94 (inactive) | 2.7 (inactive) | 2.68 | 0.951 (inactive) | 1.08 | 0.552 | 1.16 | 0.657 | 1.04 | 0.26 | -0.0061 | -0.258 (inactive) | 0.438 | 1.12 | 1.32 | 0.583 | 0.391 | 0.732
[N-]=[N+]=NCc1ccccc1C[C@@]1(C(=O)O)N=C(c2ccc(OCCCO)cc2)O[C@@H]1c1ccccc1CN=[N+]=[N-] | 1.28 | -1.5 (inactive) | -3.13 (inactive) | -1.55 (inactive) | 1.59 | 0.345 (inactive) | 0.0829 | 0.34 | 0.679 | 0.0264 | 0.705 | 0.317 | 0.779 | -0.806 (inactive) | 1.15 | 0.577 | -0.227 | 0.814 | 0.31 | 0.69
CCCC[C@H]1OB(O)C[C@H]2C1=C(COC)C[C@H]1C(=O)C=CC(=O)[C@H]12 | 1.42 | 0.275 (inactive) | -1.56 (inactive) | -0.293 (inactive) | 0.117 | 0.898 (inactive) | -0.0798 | 0.747 | 0.936 | -0.071 | 0.351 | -0.177 | -0.461 | 0.635 (inactive) | 0.6 | 0.385 | 0.645 | 1.07 | 0.717 | 1.21
